Results on 13 compounds are retold here after PubChem BioAssay (NCI).

Assay in all cases: NCI-60 one-dose screen, 48 h (100 = growth as untreated, 0 = no growth, -100 = all killed)
Common to all, as to settings: 10 µM unless noted

In test [1] the test system is SK-MEL-2 melanoma.
Test [2] concerns EKVX NSCLC.
In test [3] the test system is SN12C renal.
For test [4], the system named is UO-31 renal.
Test [5] relates to TK-10 renal.
Test [6] deals with ACHN renal.
Test [7] concerns CAKI-1 renal.
For test [8], the system named is A498 renal.
Test [9] relates to CCRF-CEM leukemia.
The subject of test [10] is MOLT-4 leukemia.

Compounds without any hit were thinned out: in the full panel of roughly 83,000, 20% have a hit.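 Assay: single dose, 48 h. Readout: percent growth (0 = no net growth; negative = cell death). Active: <10.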 Values without a mark were called inactive. Activity calls are given as the source filed them.

In the case of `O=C(/C=C/c1ccccc1)c1cccc(OCCCOc2cccc(C(=O)/C=C/c3ccccc3)c2)c1`, the growth in test [1] was 101%; in test [2], 103%; in test [3], 94.2%; in test [4], 74.2%; in [5], 107%; in [6], 102%. The growth in [7] was 86.4%; in test [8], 92%; in [9], 76.5%; in test [10], 86.9%.

Take `CCN1CCN(c2cc(C(=O)Nc3nc(-c4cc(OC)c(OC)c(OC)c4)cs3)cc(C(F)(F)F)c2)CC1`: the growth in test [1] is 81.4%; in test [2] it was 64.9%; in test [3] it was 71.8%; in [4], 37%; in test [5] it was 82.4%; in test [6], 73.2%. Also, the growth was 84% in test [7], 73.5% in test [8], 59% in [9] and 43.9% in test [10].

Regarding `COc1ccc(-c2csc(NC(=O)CSc3nc(-c4ccccc4)cc(=O)[nH]3)n2)cc1`, the growth in test [1] was 59.7%; in test [2], 58.1%; in [3], 80.3%; in test [4] it was 65.6%; in test [5], 78.9%; in [6], 63%. For the same compound, the growth in [7] is 74.7%; in test [8], 64.7%; in test [9], 57.9%; in test [10], 14.4%.

For the compound `C=CCn1c(SCC(=O)Nc2ccc(C(=O)/C=C/c3ccc(Cl)cc3)cc2)nnc1-c1cc(-c2ccc(S(N)(=O)=O)cc2)nc2ccccc12`, the growth in test [1] is 103%; in test [2] it was 94.6%; in test [3] it was 90.2%; in test [4] it was 82.8%; in test [5], 99.9%; in [6], 98.1%. Besides, the growth in test [7] was 66.3%; in test [8], 89%; in test [9] it was 54.2%; in test [10], 66.1%.

`COc1cc(CNS(=O)(=O)c2ccc(C)cc2)ccc1OCc1cn(-c2ccc(Br)cc2)nn1`: the growth in test [1] was 104%; in [2], 93.1%; in test [3] it was 105%; in [4] it was 69.3%; in test [5], 112%; in [6], 98.4%. Moreover, the growth was 91.6% in [7], 70.6% in test [8], 90.4% in [9] and 101% in test [10].

Turning to `Cc1nc2sc(C(=O)Nc3cccc(Cl)c3C)c(N)c2cc1C(=O)c1ccccc1`, the growth in test [1] is 49.7%; in [2] it was 40.5%; in test [3], 29.3%; in test [4], 38.8%; in test [5], 47.1%; in [6], 33.7%. In addition, the growth in test [7] was 33.1%; in test [8] it was -7.4% (active); in test [9] it was 8.23% (active); in [10], 16.4%.

In the case of `COc1cc(OC)cc(C2=C3CC[C@@H]4[C@H](CC[C@]5(C)C(=O)CC[C@@H]45)C3=CC3C(O)c4cccnc4N4C(=O)COC234)c1` (stereo not given in full), the growth in [1] is 108%; in test [2], 101%; in [3], 101%; in test [4], 86.2%; in test [5] it was 96.5%; in [6] it was 102%. In addition, the growth was 86.6% in [7], 91.6% in test [8], 104% in test [9] and 96.2% in [10].

As for `O=C(Cn1c2c(c3ccccc31)CCCC2)Nc1ccc(-c2nc3ccccc3s2)cc1`, the growth was 98.6% in test [1]; 108% in test [2]; 103% in test [3]; 92.6% in test [4]; 98.9% in test [5]; 112% in test [6]. The growth in test [7] is 100%; in test [8] it was 94%; in test [9], 93.2%; in test [10], 98.8%.

For `COc1cc(OC)c2sc(-c3ccc(-n4cncc4-c4ccc(OC)c(OC)c4)cc3)nc2c1`, the growth was 33.5% in test [1]; 54.7% in test [2]; 72.3% in test [3]; 25.5% in [4]; 71.9% in test [5]; 38.7% in test [6]. Besides, the growth in test [7] was 8.81% (active); in test [8], 56.3%; in test [9], 53.2%; in test [10], 33.6%.

Take `Oc1ccc(CN2CCC(N3CCCCC3)CC2)c2cccnc12`: the growth was 2.95% (active) in test [1]; 45.6% in test [2]; 22.2% in test [3]; 5.93% (active) in test [4]; -58.5% (active) in test [5]; 8.86% (active) in test [6]. Also, the growth in test [7] is 44%; in test [8] it was 71.3%; in test [9], 35.8%; in test [10], 41.2%.

Take `CCc1ccc(Oc2cn[nH]c2-c2ccc(OCCc3ccc(F)cc3)cc2O)cc1`: the growth was 90.1% in test [1]; 87.9% in [2]; 95.3% in [3]; 81.7% in test [4]; 66.8% in [5]; 94% in [6]. In addition, the growth in test [7] is 100%; in test [8] it was 105%; in test [9], 95.6%; in test [10], 84.4%.

Turning to `Cc1ccc(-c2nc(N3CCNCC3)c3oc(-c4ccccc4)nc3n2)cc1`, the growth in test [1] was 61.2%; in [2] it was 101%; in test [3], -84.3% (active); in test [4] it was -90.6% (active); in test [5], -98.6% (active); in test [6] it was -99.8% (active). Moreover, the growth in [7] was 40.5%; in test [8] it was 95.7%; in test [9], -76% (active); in test [10], -68.8% (active).

Regarding `Cc1ccc(Sc2nnc(/N=C3\C(=O)Nc4ccccc43)s2)cc1`, the growth in test [1] was 105%; in test [2], 102%; in test [3], 97.5%; in test [4], 90.5%; in test [5] it was 104%; in [6], 96.6%. Besides, the growth is 85.6% in test [7], 93.6% in test [8], 93.4% in [9] and 100% in test [10].
